These results are taken from PubChem BioAssay (NCATS).

Results filed as inconclusive are left out. Activity calls are given as the source filed them. The call rests on the fitted dose curve.

Assay [1] can be described thus: qHTS drug screen for cell cycle checkpoint inhibitors in PARPi-resistant BRCA-mutant ovarian cancer cell lines. (AID 1963452). The note with it: PEO1/OlaR viability, CellTiter-Glo luminescence, 96 h, stronger effect = lower value. In outline:
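PEO1, PEO4 and PEO1/OlaR ovarian cancer cells, 600 per well, exposed 96 h at 37C to a dilution series. Viability read by CellTiter-Glo luminescence, normalized to DMSO and empty wells; activity summarized as Z-AUC.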

Assay [2] is described as follows: qHTS for identification of novel therapeutic agents for treatment of microphthalmiaassociated transcription factor (MiT) renal cell carcinoma (RCC) (AID 1963991). The note with it: CellTiter-Glo, 48 h, stronger effect = lower value. The essentials: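 Curves over 11 concentrations were fitted to CellTiter-Glo luminescence, scaled between empty wells (0%) and DMSO (100%) viability. Cells were UOK109, UOK124 and UOK145 TFE3-fusion RCC lines at 500/well, exposed 48 hours at 37 C.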
Background: Quantitative high-throughput screening tests each substance at several concentrations.

The mark [3] stands for this setting: measured here: PEO1 parental Z-AUC.
Setting [4] is: TFE3-RCC UOK109 viability, measured here: UOK109 Z-AUC.
Setting [5] is: TFE3-RCC viability, measured here: UOK124 Z-AUC.
Setting [6] is: TFE3-RCC viability, measured here: UOK145 Z-AUC.

For the molecule `CCNc1cc(NC2CCC(O)CC2)nc(Nc2ccc3c(ccn3Cc3ccccc3)c2)n1` (stereo unspecified), the Z-AUC in assay [1] is 0.474 (inactive); in assay [1] (setting [3]) it was 0.235; in assay [1] (measured here: PEO4 Z-AUC) it was 0.72.

On to `NC(=O)c1ccc2nc(-c3ccc(Oc4ccc(Cl)cc4)cc3)[nH]c2c1`, for which the Z-AUC in assay [1] was -1.56 (inactive); in assay [1] (setting [3]) it was -1.26; in assay [1] (measured here: PEO4 Z-AUC), -1.18.

In the case of `Cc1nc(N)sc1-c1ccnc(Nc2ccc(N3CCOCC3)cc2)n1`, the Z-AUC in assay [1] was -0.158 (inactive); in assay [1] (setting [3]), -0.029; in assay [1] (measured here: PEO4 Z-AUC) it was -0.545.

Regarding `C[N+](C)(C)CC(=O)O`, the Z-AUC in assay [1] was -0.734 (inactive); in assay [1] (setting [3]), 0.456; in assay [1] (measured here: PEO4 Z-AUC) it was -0.678.

Regarding `O=C(O)CCC1CCC(c2cc(F)ccc2F)(S(=O)(=O)c2ccc(Cl)cc2)CC1` (stereo unspecified), the figures for the Z-AUC in assay [1], in assay [1] (setting [3]) and in assay [1] (measured here: PEO4 Z-AUC) were 1.02 (inactive), 0.969 and 0.83, respectively.

In the case of `O=c1cc(N2CCOCC2)oc2c(-c3cccc4c3sc3ccccc34)cccc12`, the Z-AUC in assay [1] was 0.27 (inactive); in assay [1] (setting [3]), 0.135; in assay [1] (measured here: PEO4 Z-AUC), 0.0636.

With `CC1CCC(C(=O)N(c2cc(C#CC(C)(C)C)sc2C(=O)O)C2CCC(O)CC2)CC1` (stereo unspecified), the figures for the Z-AUC in assay [1], in assay [1] (setting [3]) and in assay [1] (measured here: PEO4 Z-AUC) were 0.0164 (inactive), -0.415 and -0.158, respectively.

As for `O=C(O)C(O)Cc1ccc(O)c(O)c1` (stereo unspecified), the Z-AUC was 0.82 (inactive) in assay [1], 1.05 in assay [1] (setting [3]) and 0.735 in assay [1] (measured here: PEO4 Z-AUC). The z-score worked out at 0.888 in assay [2] (setting [4]), 1.07 in assay [2] (setting [5]) and 1.23 in assay [2] (setting [6]).

In the case of `COc1ccc2c(Oc3ccc(NC(=O)c4c(C)n(CC(C)(C)O)n(-c5ccccc5)c4=O)nc3)ccnc2c1`, the results for the Z-AUC in assay [1], in assay [1] (setting [3]) and in assay [1] (measured here: PEO4 Z-AUC) were 0.509 (inactive), 0.436 and -0.433, respectively.

Consider `Cc1ccc(F)c(NC(=O)Nc2ccc(-c3cccc4[nH]nc(N)c34)cc2)c1`, for which the results for the Z-AUC in assay [1], in assay [1] (setting [3]) and in assay [1] (measured here: PEO4 Z-AUC) were 1.25 (inactive), 1.09 and 1.16, respectively.

Regarding `O=c1c(O)c(-c2ccc(O)cc2)oc2cc(O)cc(O)c12`, the results for the Z-AUC in assay [1], in assay [1] (setting [3]) and in assay [1] (measured here: PEO4 Z-AUC) were 0.889 (inactive), 1.15 and 1.73, respectively.

On to `COc1cc2c(cc1OC)CN(CCc1ccc(NC(=O)c3cc(OC)c(OC)cc3NC(=O)c3cnc4ccccc4c3)cc1)CC2`, for which the Z-AUC is 0.969 (inactive) in assay [1], 1.41 in assay [1] (setting [3]) and 1.02 in assay [1] (measured here: PEO4 Z-AUC).

In the case of `O=C(O)c1ccc(-c2c[nH]c3ncc(-c4ccccc4)cc23)cc1C1CCCC1`, the figures for the Z-AUC in assay [1], in assay [1] (setting [3]) and in assay [1] (measured here: PEO4 Z-AUC) were 0.296 (inactive), -0.104 and 0.0769, respectively. Also, the z-score was found to be 1.28 in assay [2] (setting [4]), 0.56 in assay [2] (setting [5]) and 0.0409 in assay [2] (setting [6]).

Take `CCS(=O)(=O)N1CC(CC#N)(n2cc(-c3ncnc4[nH]ccc34)cn2)C1`: the Z-AUC in assay [1] was 0.685 (inactive); in assay [1] (setting [3]), 0.902; in assay [1] (measured here: PEO4 Z-AUC), 0.44.

In the case of `NC(CO)(CO)CCc1ccc(Sc2cccc(OCc3ccccc3)c2)cc1Cl`, the Z-AUC in assay [1] was 0.362 (inactive); in assay [1] (setting [3]) it was -0.197; in assay [1] (measured here: PEO4 Z-AUC), -0.274.

As to `CN(C)Cc1cccc(N=C(c2ccccc2)c2c(O)[nH]c3cc(C(=O)N(C)C)ccc23)c1`, the results for the Z-AUC in assay [1], in assay [1] (setting [3]) and in assay [1] (measured here: PEO4 Z-AUC) were -0.969 (inactive), -0.73 and -1.01, respectively.

In the case of `C[C@H](NC(=O)c1sccc1OCc1ccc(Cl)cc1)c1ccccc1`, the Z-AUC in assay [1] is 0.368 (inactive); in assay [1] (setting [3]), -0.143; in assay [1] (measured here: PEO4 Z-AUC), -0.0391.

As to `CC(C)(C)NC(=O)Nc1cccc(Nc2ncc(F)c(NC(C)(C)CO)n2)c1`, the Z-AUC in assay [1] was -0.707 (inactive); in assay [1] (setting [3]), -1.21; in assay [1] (measured here: PEO4 Z-AUC), -1.05. For the same molecule, the z-score in assay [2] (setting [4]) was 1.09; in assay [2] (setting [5]), -0.121; in assay [2] (setting [6]), 0.237.

On to `CN1[C@@H]2CCC[C@@H]1CC(NC(=O)c1nn(C)c3ccccc13)C2` (stereo partly specified), for which the values for the Z-AUC in assay [1], in assay [1] (setting [3]) and in assay [1] (measured here: PEO4 Z-AUC) were -0.105 (inactive), -0.292 and 0.149, respectively. In addition, the z-score stood at 0.506 in assay [2] (setting [4]), 0.637 in assay [2] (setting [5]) and 0.0896 in assay [2] (setting [6]).

Turning to `O=C(O)c1cc(O)c2c(c1)C(=O)c1cccc(O)c1C2=O`, the results for the Z-AUC in assay [1], in assay [1] (setting [3]) and in assay [1] (measured here: PEO4 Z-AUC) were -0.369 (inactive), -0.852 and -0.959, respectively. The z-score was 1.17 in assay [2] (setting [4]), -0.187 in assay [2] (setting [5]) and 1.5 in assay [2] (setting [6]).

On to `Cc1cccc(Nc2nc(-c3ccncc3)cs2)c1`, for which the Z-AUC in assay [1] is 0.772 (inactive); in assay [1] (setting [3]) it was 0.626; in assay [1] (measured here: PEO4 Z-AUC) it was 0.437.

For the molecule `CC(C(=O)O)c1ccc(-c2ccccc2)c(F)c1` (stereo unspecified), the values for the Z-AUC in assay [1], in assay [1] (setting [3]) and in assay [1] (measured here: PEO4 Z-AUC) were 0.668 (inactive), 0.939 and 1.4, respectively.

For `COc1ccc(-n2c(C)c([N+](=O)[O-])c3ccc(O)cc32)cc1`, the figures for the Z-AUC in assay [1], in assay [1] (setting [3]) and in assay [1] (measured here: PEO4 Z-AUC) were -0.721 (inactive), -0.631 and -0.862, respectively. In addition, the values for the z-score in assay [2] (setting [4]), in assay [2] (setting [5]) and in assay [2] (setting [6]) were 0.538, 0.575 and 0.643, respectively.

As for `O=c1c(-c2ccc(O)cc2)coc2cc(O)ccc12`, the Z-AUC in assay [1] is 1.12 (inactive); in assay [1] (setting [3]) it was 1.51; in assay [1] (measured here: PEO4 Z-AUC) it was 1.78. Further, the z-score in assay [2] (setting [4]) amounted to 0.875; in assay [2] (setting [5]) it was 0.542; in assay [2] (setting [6]), 0.636.

On to `O=c1cc(-c2ccccc2)oc2cc(O)c(O)c(O)c12`, for which the Z-AUC was 0.741 (inactive) in assay [1], 0.629 in assay [1] (setting [3]) and 0.577 in assay [1] (measured here: PEO4 Z-AUC).

Regarding `NS(=O)(=O)c1ccc(NC2=CC(=O)c3ccccc3C2=O)cc1`, the Z-AUC in assay [1] is -0.549 (inactive); in assay [1] (setting [3]), -0.888; in assay [1] (measured here: PEO4 Z-AUC), -0.629.

As for `O=c1cc(-c2cccc3c2Sc2ccccc2S3)oc(N2CCOCC2)c1`, the Z-AUC is 1.05 (inactive) in assay [1], 1.03 in assay [1] (setting [3]) and 0.875 in assay [1] (measured here: PEO4 Z-AUC).

In the case of `CCOc1ccc(Nc2nc(-c3c(C)nc4ccccn34)cs2)cc1`, the Z-AUC in assay [1] is -0.0903 (inactive); in assay [1] (setting [3]), -0.777; in assay [1] (measured here: PEO4 Z-AUC), 0.137.

On to `CS(=O)(=O)N(Cc1ccco1)CC(O)Cn1c2ccccc2c2ccccc21` (stereo unspecified), for which the Z-AUC in assay [1] was 1.06 (inactive); in assay [1] (setting [3]), 0.549; in assay [1] (measured here: PEO4 Z-AUC), 0.481.

`N#Cc1ccc(NC(=O)Nc2ccccc2Br)c2n[nH]nc12`: the Z-AUC was 1.45 (inactive) in assay [1], 0.952 in assay [1] (setting [3]) and 1.04 in assay [1] (measured here: PEO4 Z-AUC).
